From PubChem BioAssay AID624305 (National Center for Advancing Translational Sciences (NCATS), 2012)
Results filed as inconclusive are left out. Activity calls are given as the source filed them. Calls come from the whole dose curve; as a rule, active = well fitted activation curve with a large enough effect; inconclusive = small, poorly fitted or top-dose-only effect; inactive = no such curve, though single readings can be large or run the other way.

Test: qHTS assay for re-activators of p53 using a Luc reporter: Hit Validation; note: nearly all actives have a fitted effect of over 75% in size; for activation: 0% is about no effect
Details: p53-responsive luciferase reporter cells, luminescence, H1299 line expressing heat-sensitive Ala138Val p53; series mostly up to 46.1 µM; activation: at the top concentration
Outline: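 H1299 (p53-null) cells stably carrying p53-A138V and a BP100-luciferase reporter, 1000 cells/well, treated 24 h at 37 deg C. Compounds at several concentrations, 1:5 dilution; nocodazole control; luminescence read after 10 min with detection reagent.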
Potency is the fitted concentration of half-maximal effect.

activation, inactive:
C/C(=N\NC(=O)c1cccs1)C(C)(C)C -6.77%
O=C(Cn1cc2c(n1)CCCCC2)NC1CCCCCC1 69.8%
O=C(CC1NC2CCCCC2NC1=O)Nc1ccc2c(c1)OCO2 (stereo not given) 9.38%
CS(=O)(=O)N1CCC(C(=O)Nc2cc(Cl)c(Cl)cc2Cl)CC1 -4.17%
O=C(Nc1ccc(Cl)cc1)Nc1nnc(SCc2ccccc2)s1 41.1%
CN(Cc1ccccc1)c1ncnc2ccc(Br)cc12 -21.4%
COc1cccc(NC(=O)CCN2CCOCC2)c1 -2.6%
CCCCC(=O)Nc1cccc(NC(=S)NC(=O)Cc2ccccc2)c1 -23.4%
COc1ccc(-n2nc([N+](=O)[O-])c(=NCc3ccco3)n2O)cc1 39.6%
Oc1ccc(N=Cc2c(O)ccc3ccccc23)cc1 8.85%
Cc1ccc(C(=O)c2c3ccc([N+](=O)[O-])cc3[n+]([O-])n2CCCN)cc1 15.1%
Cc1ccc(OCCCNCCO)c(Br)c1 39.1%
NNc1nc(NCc2ccccc2)nc(N2CCOCC2)n1 -7.29%

Potency, active:
Fc1cccc(NCc2cn3ccccc3n2)c1 3260 nM
Cc1cccc(NC(=O)/C=C/c2ccc(Cl)cc2)n1 2310 nM
CCOc1ccc(N/C=C/C(=O)c2ccccc2)c([N+](=O)[O-])c1 461 nM
C/C(=N\NC(=O)c1cccc(Br)c1)c1ccccn1 9200 nM
Cc1nn(-c2ccccc2)c(C)c1/C=N/Nc1nc2ccccc2[nH]1 731 nM
Cc1ccc(-c2nc(-c3cccnc3)no2)c(C)c1 4610 nM
C/C(=C\C(=O)c1ccccc1)Nc1ccc2c(c1)OCO2 2910 nM
